The nature of assay [1]: Quantitative High-Throughput drug screen in 47 multiple myeloma cell lines against the NCATS MIPE library collection: KHM11_PLB cell viability assay (AID 1918962). Note: nearly all actives have a fitted effect of over 35% in size. An outline of the steps: (§1)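 Inhibition of cell viability is measured here. Each line was plated at 500 cells per well, treated with MIPE 4.0 drugs, kept 48 hours at 37C, then assayed for ATP content by CellTiter-Glo luminescence.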

A short description of assay [2]: Quantitative High-Throughput drug screen in 47 multiple myeloma cell lines against the NCATS MIPE library collection: JIM3_ECACC cell viability assay (AID 1918963; note: nearly all actives have a fitted effect of over 35% in size). An outline of the steps: as §1
Assay [3] in a line: Quantitative High-Throughput drug screen in 47 multiple myeloma cell lines against the NCATS MIPE library collection: JIM1_ECACC cell viability assay (AID 1918964). An outline of the steps:
(§2)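 Myeloma cells (500 per well) were exposed to MIPE 4.0 compounds by pin transfer and incubated 48 hours at 37C, 5% CO2. Viability was read as ATP by CellTiter-Glo luminescence, normalised to DMSO (100%) and media-only (0%) wells.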

Assay [4] can be described thus: Quantitative High-Throughput drug screen in 47 multiple myeloma cell lines against the NCATS MIPE library collection: INA6_PLB cell viability assay (AID 1918965; note: nearly all actives have a fitted effect of over 55% in size). A digest of the protocol: (§3)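 qHTS of the MIPE 4.0 collection: 500 myeloma cells/well, 48 h drug exposure at 37C in 5% CO2, then CellTiter-Glo for 5 min at room temperature before luminescence reading.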
A short description of assay [5]: Quantitative High-Throughput drug screen in 47 multiple myeloma cell lines against the NCATS MIPE library collection: JJN3_DSMZ cell viability assay (AID 1918966; note: nearly all actives have a fitted effect of over 50% in size). A digest of the protocol:
as §2

Assay [6] is described as follows: Quantitative High-Throughput drug screen in 47 multiple myeloma cell lines against the NCATS MIPE library collection: Karpas25_ECACC cell viability assay (AID 1918968; note: nearly all actives have a fitted effect of over 35% in size). An outline of the steps: as §2
Assay [7] can be described thus: Quantitative High-Throughput drug screen in 47 multiple myeloma cell lines against the NCATS MIPE library collection: KMS27_JCRB cell viability assay (AID 1918970). Note: nearly all actives have a fitted effect of over 30% in size. A digest of the protocol:
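Viability inhibition screen, 48 h compound exposure, luminescent ATP read-out.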

Assay [8] can be described thus: Quantitative High-Throughput drug screen in 47 multiple myeloma cell lines against the NCATS MIPE library collection: KMS12BM_JCRB cell viability assay (AID 1918971). Note: nearly all actives have a fitted effect of over 35% in size. An outline of the steps: as §3
The nature of assay [9]: Quantitative High-Throughput drug screen in 47 multiple myeloma cell lines against the NCATS MIPE library collection: KMS12PE_JCRB cell viability assay (AID 1918972). Note: nearly all actives have a fitted effect of over 30% in size. An outline of the steps:
as §3

Assay [10] in a line: Quantitative High-Throughput drug screen in 47 multiple myeloma cell lines against the NCATS MIPE library collection: KMS20_JCRB cell viability assay (AID 1918973). Note: nearly all actives have a fitted effect of over 45% in size. An outline of the steps:
as §2

Assay [11] can be described thus: Quantitative High-Throughput drug screen in 47 multiple myeloma cell lines against the NCATS MIPE library collection: KMS26_JCRB cell viability assay (AID 1918975). Note: nearly all actives have a fitted effect of over 45% in size. A digest of the protocol: as §3
Assay [12] is described as follows: Quantitative High-Throughput drug screen in 47 multiple myeloma cell lines against the NCATS MIPE library collection: MMM1_PLB cell viability assay (AID 1918976). Note: nearly all actives have a fitted effect of over 35% in size. An outline of the steps: (§4)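 Viability after 48 h drug exposure was measured as ATP-dependent luminescence. Cells, 500 per well, sat at 37 °C under 5% CO2; DMSO wells set 100%, media-only wells 0%.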
Assay [13] can be described thus: Quantitative High-Throughput drug screen in 47 multiple myeloma cell lines against the NCATS MIPE library collection: NCIH929_DSMZ cell viability assay (AID 1918978). Note: nearly all actives have a fitted effect of over 35% in size. An outline of the steps: as §4
Assay [14] is described as follows: Quantitative High-Throughput drug screen in 47 multiple myeloma cell lines against the NCATS MIPE library collection: MM1S_ATCC cell viability assay (AID 1918980). Note: nearly all actives have a fitted effect of over 45% in size. An outline of the steps:
as §4

The nature of assay [15]: Quantitative High-Throughput drug screen in 47 multiple myeloma cell lines against the NCATS MIPE library collection: H1112_PLB cell viability assay (AID 1918967; note: nearly all actives have a fitted effect of over 30% in size). An outline of the steps: as §2
The nature of assay [16]: Quantitative High-Throughput drug screen in 47 multiple myeloma cell lines against the NCATS MIPE library collection: MOLP8_DSMZ cell viability assay (AID 1918977). Note: nearly all actives have a fitted effect of over 45% in size. An outline of the steps: as §4
Assay [17] can be described thus: Quantitative High-Throughput drug screen in 47 multiple myeloma cell lines against the NCATS MIPE library collection: OCIMY1_PLB cell viability assay (AID 1918979). Note: nearly all actives have a fitted effect of over 35% in size. An outline of the steps: as §4
Assay [18] can be described thus: Quantitative High-Throughput drug screen in 47 multiple myeloma cell lines against the NCATS MIPE library collection: Karpas417_ECACC cell viability assay (AID 1918961). Particulars: Karpas417 myeloma viability, CellTiter-Glo ATP luminescence, 48 h; viability (% of DMSO): at 45.8 µM (top of the series). An outline of the steps: as §3
On the technique in general: ATP-based viability assays read luminescence as a measure of living cells.

The structures appear in SMILES notation. Results filed as inconclusive are left out. Active and inactive are the calls of the source. Calls come from the whole dose curve; as a rule, active = well fitted curve in the direction sought with a large enough effect; inconclusive = small, poorly fitted or top-dose-only effect, or another doubt; inactive = no such curve, though single readings can be large; an effect the other way counts as inactive or inconclusive.
Potency is the fitted concentration of half-maximal effect.

As to `CC1(O)CC(c2nc(-c3ccc4ccc(-c5ccccc5)nc4c3)c3c(N)nccn23)C1` (stereo not given), the Potency is 4180 nM (active) in assay [1]; 148 nM (active) in [2]; 10.5 nM (active) in assay [3]; 6620 nM (active) in assay [4]; 6620 nM (active) in [5]; 372 nM (active) in [6]. Besides, the Potency in [7] is 2350 nM (active); in assay [8], 16600 nM (active); in assay [9], 2350 nM (active); in assay [10], 1180 nM (active); in assay [11], 833 nM (active); in [12], 209 nM (active). Moreover, the Potency was 187 nM (active) in assay [13] and 132 nM (active) in assay [14].

Consider `CCOc1cc2ncc(C#N)c(Nc3ccc(F)c(Cl)c3)c2cc1NC(=O)C=CCN(C)C`, for which the Potency in [1] was 20900 nM (active); in [2] it was 18700 nM (active); in [4], 526 nM (active); in assay [5], 9350 nM (active); in assay [15], 5260 nM (active); in assay [6], 662 nM (active). The Potency in assay [8] is 5260 nM (active); in assay [10], 4690 nM (active); in assay [12], 18700 nM (active); in assay [16], 20900 nM (active); in [13], 5900 nM (active); in [17], 18700 nM (active). In addition, the Potency in assay [14] was 296 nM (active).

Turning to `CCN1CCN(CC(=O)Nc2ccc(-c3cccc4c(=O)cc(N5CCOCC5)oc34)c3sc4ccccc4c23)CC1`, the Potency in assay [1] was 52.6 nM (active); in assay [2], 1180 nM (active); in assay [3] it was 469 nM (active); in [5] it was 3720 nM (active); in [15] it was 6620 nM (active); in assay [6], 264 nM (active). Also, the Potency was 418 nM (active) in assay [7]; 1050 nM (active) in assay [8]; 2350 nM (active) in [9]; 1180 nM (active) in [10]; 1320 nM (active) in assay [11]; 187 nM (active) in assay [13]. The Potency in [17] was 5900 nM (active); in assay [14], 7430 nM (active).

Turning to `COc1ccc(C(=O)CC2(O)C(=O)Nc3c(Cl)ccc(Cl)c32)cc1` (stereo not given), the Potency result in [1] was “inactive”. Moreover, the Potency was 2350 nM (active) in assay [2]; 1050 nM (active) in assay [3]; 2350 nM (active) in [4]; 6620 nM (active) in [5]; 13200 nM (active) in assay [15]; 5260 nM (active) in [6]. The Potency in assay [7] is 1050 nM (active); in [8], 2090 nM (active); in assay [9] it was 1320 nM (active); in assay [11], 2960 nM (active); in assay [12], 14800 nM (active); in assay [13] it was 18700 nM (active). In addition, the Potency in assay [14] is 18700 nM (active).

Take `CNC(=O)CN1CCC(Oc2cc3c(Nc4cccc(Cl)c4F)ncnc3cc2OC)CC1`: the Potency in assay [1] is 37.2 nM (active); in assay [2], 33.2 nM (active); in assay [3], 1 nM (active); in assay [4] it was 23.5 nM (active); in [6], 18.7 nM (active); in assay [7], 1 nM (active). For the same compound, the Potency in assay [8] is 18.7 nM (active); in [9], 10.5 nM (active); in assay [10], 41.8 nM (active); in assay [13] it was 59 nM (active); in assay [14], 10.5 nM (active).

In the case of `CN[C@H]1CCc2cc(OC)c(OC)c(OC)c2-c2ccc(OC)c(=O)cc21`, the Potency in assay [18] is 59 nM (active); in assay [5], 18.7 nM (active); in [6] it was 10.5 nM (active); in [8] it was 1.7 nM (active); in assay [11], 14.8 nM (active); in assay [12] it was 10.5 nM (active). The Potency in assay [16] and in assay [13] was 23.5 nM (active) in each case. Further, in assay [3], the Potency result was “inactive”.
